Unmarked numbers belong to inactive results. Inconclusive results are not listed. A call without a number means that no potency is given here. Active and inactive are the calls of the source. Unless noted, calls follow the shape of the full dose curve.
Experiments:
[1] = Nuclear factor erythroid 2-related factor 2/antioxidant responsive element (Nrf2/ARE) small molecule agonists: qHTS cell viability counter screen in human keratinocytes (AID 1919968; active = well fitted curve in the direction sought with a large enough effect in the repeat runs; an effect the other way counts as inactive or inconclusive; also: nearly all actives have a fitted effect of over 55% in size; also: potency is read from the fitted curve at half-maximal effect)
Method in brief: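 HaCaT ARE reporter line, 1,500 cells/well; 5 h settle, 37 C/5% CO2; cpd in DMSO pinned; 23 h exposure; CellTiter-Fluor, 1 h; fluorescence.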

[2] = Nuclear factor erythroid 2-related factor 2/antioxidant responsive element (Nrf2/ARE) small molecule agonists: luciferase reporter gene qHTS assay in human keratinocytes (AID 1919969); also: nearly all actives have a fitted effect of over 35% in size; also: potency is read from the fitted curve at half-maximal effect
[3] = G protein-coupled receptor (GPCR) small molecule agonists, calcium flux assay: HEK293 wild type cell line counter screen (AID 1920065)
Method in brief: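 Kinetic fluorescence at Ex/Em 480/540, recorded every second over 3 min, served as the read-out after compound addition. Each compound was tested at 15 concentrations in triplicate on cells pre-loaded with calcium dye for 1 h.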

[4] = p53 small molecule agonists, cell-based qHTS assay with human liver microsomes (AID 1963577);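 also: p53 response element beta-lactamase reporter cells with liver microsomes plus NADPH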
Method in brief: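 Steps: plate p53RE-bla cells, incubate 5 h at 37 C; add compound in DMSO; add microsomes (0.5 mg/mL final) and NADPH (0.5 mg/mL final); incubate 16 h at 37 C; add LiveBLAzer, 2 h RT; read fluorescence.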

[5] = p53 small molecule agonists, cell-based qHTS assay with rat liver microsomes (AID 1963578)
Method in brief: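 Metabolic activation is supplied by rat liver microsomes with NADPH (each 0.5 mg/mL final). p53RE-bla cells incubate with compound 16 h at 37 C; reporter activity is measured by LiveBLAzer fluorescence.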

[6] = p53 small molecule agonists, cell-based qHTS assay with human liver microsomes: qHTS cell viability counter screen (AID 1963579); also: nearly all actives have a fitted effect of over 45% in size; also: potency is read from the fitted curve at half-maximal effect
Method in brief: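 After the 460/530 nm beta-lactamase read, CellTiter-Glo was added to the same wells and luminescence measured after 30 min at room temperature, giving viability of p53RE-bla cells treated 16 h with compounds plus microsomes and NADPH.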

[7] = p53 small molecule agonists, cell-based qHTS assay with rat liver microsomes: qHTS cell viability counter screen (AID 1963580); also: nearly all actives have a fitted effect of over 45% in size; also: potency is read from the fitted curve at half-maximal effect
Method in brief: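 In HCT-116 cells carrying a p53 response element-bla reporter, compounds were metabolically activated in situ by rat liver microsomes with NADPH over 16 h. Cell ATP content then served as the cytotoxicity measure.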

[8] = p53 small molecule agonists, cell-based qHTS assay: qHTS cell viability counter screen (AID 1963581); also: nearly all actives have a fitted effect of over 45% in size
Method in brief: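 HCT-116 p53RE-bla cells, 4,000/well, plated 5 h before compound pin transfer; 16 h at 37 C; bla substrate 2 h RT; then CellTiter-Glo, 30 min RT, luminescence.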

[9] = molecular target: Muscarinic acetylcholine receptor M1 (Homo sapiens) (UniProt P11229); assay: Cholinergic receptor muscarinic 1 (CHRM1) small molecule antagonists, cell-based qHTS assay (AID 1963588); also: nearly all actives have a fitted effect of over 40% in size; also: potency is read from the fitted curve at half-maximal effect
Method in brief: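 CHRM1-CHO calcium-flux assay, antagonist mode. Cells were seeded 18 h, dye-loaded 1 h at 37 C and given compound for 5 min at RT, then acetylcholine was added at 50nM. FDSS fluorescence was read 3 min; 15 concentrations, three runs.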

[10] = molecular target: Muscarinic acetylcholine receptor M1 (Homo sapiens) (UniProt P11229); assay: Cholinergic receptor muscarinic 1 (CHRM1) small molecule agonists, cell-based qHTS assay (AID 1963589); also: nearly all actives have a fitted effect of over 35% in size
Method in brief: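 Human M1 in stable CHO line; 18 h plating, 1 h dye load 37 C; cpd added (agonist mode); Ca2+ fluorescence kinetic read, 1 s intervals; 15 conc, 3 runs.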

[11] = cAMP Responsive Elements (CRE) small molecule antagonists, cell-based qHTS assay (AID 1963591; active = well fitted inhibition curve with a large enough effect in the signal ratio in the repeat runs, not every such curve was filed as active; the % refers to the signal ratio)
Method in brief: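 Beta-lactamase reporter read by FRET substrate (LiveBLAzer B/G) after 2 h at room temperature. CRE-bla HEK293T cells had received compound plus 0.25 uM (final) NKH477 for 3 h at 37 °C.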

[12] = molecular target: D(2) dopamine receptor (Homo sapiens) (UniProt P14416); assay: Dopamine D2 receptor (DRD2) small molecule agonists, cell-based qHTS assay (AID 1963594); also: nearly all actives have a fitted effect of over 35% in size
Method in brief: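 HEK293 cells stably expressing DRD2 were cultured 24 h at 37 C, then given Ro20-1724 (0.1 mM final) and compounds for 10 min at room temperature. NKH477 (200nM) was then added for 30 min. cAMP was read by HTRF.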

[13] = p53 small molecule agonists, cell-based qHTS assay (AID 1963582; active = well fitted activation curve with a large enough effect in the signal ratio in the repeat runs, not every such curve was filed as active; the % refers to the signal ratio; also: potency is read from the fitted curve at half-maximal effect)
Method in brief: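 Reporter line: p53RE-bla. Pre-incubation 5 h, 37 C, 5% CO2; compound (DMSO, pin tool) 16 h, 37 C; B/G FRET substrate 2 h RT; fluorescence intensity read.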

[14] = molecular target: 5-hydroxytryptamine receptor 2A (Homo sapiens) (UniProt P28223); assay: 5-hydroxytryptamine receptor 2A (HTR2A) small molecule antagonists, cell-based qHTS assay (AID 1963586); also: nearly all actives have a fitted effect of over 45% in size
Method in brief: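 Antagonist-mode intracellular calcium assay: DOI (4 nM) added after 5 min compound pre-incubation at room temperature to dye-loaded HTR2A-CHO cells. Fluorescence followed for 3 min, sampled every second.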

[15] = molecular target: Beta-2 adrenergic receptor (Homo sapiens) (UniProt P07550); assay: Adrenergic beta2 receptor (ADRB2) small molecule antagonists, cell-based qHTS assay (AID 1963592); also: nearly all actives have a fitted effect of over 50% in size; also: potency is read from the fitted curve at half-maximal effect
Method in brief: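 Cells (CHO, stable ADRB2 overexpression) incubated 18-20hr at 37C; compounds added from DMSO; agonist mix (1nM isoproterenol, 100uM IBMX, 25uM Ro-20-1724) added; 0.5hr RT; d2-cAMP and anti-cAMP-cryptate added; 1hr RT; 665/615 nm read.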

[16] = molecular target: D(2) dopamine receptor (Homo sapiens) (UniProt P14416); assay: Dopamine D2 receptor (DRD2) small molecule antagonists, cell-based qHTS assay (AID 1963595; active = well fitted inhibition curve with a large enough effect in the signal ratio in the repeat runs, with a control signal flat; the % refers to the signal ratio)
Method in brief: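 HTRF cAMP read-out at 665 and 620 nm emission (340 nm excitation). Antagonist mode: compounds were tested against 12 nM quinpirole in DRD2-HEK293 cells, with 200 nM NKH477 raising cAMP and 0.1 mM Ro20-1724 blocking its breakdown.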

[17] = molecular target: KiSS-1 receptor (Homo sapiens) (UniProt Q969F8); assay: Human kisspeptin (KISS1R) small molecule agonists, calcium flux assay in KISS1R-HEK293 cells (AID 1920064; active = well fitted curve in the direction sought with a large enough effect in the repeat runs; an effect the other way counts as inactive or inconclusive)
Method in brief: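 Stable human KISS1R HEK293 line; 18 h plating, 37 C/5% CO2; calcium dye 1 h 37 C; compound pin transfer; kinetic fluorescence Ex/Em 480/540, 3 min.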

[18] = molecular target: 5-hydroxytryptamine receptor 2A (Homo sapiens) (UniProt P28223); assay: 5-hydroxytryptamine receptor 2A (HTR2A) small molecule agonists, cell-based qHTS assay (AID 1963587); also: nearly all actives have a fitted effect of over 30% in size; also: potency is read from the fitted curve at half-maximal effect
Method in brief: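 HTR2A-CHO cells, plated 18 h at 37 C/5% CO2, dye-loaded 1 h at 37 C; compounds in DMSO added by pin tool (agonist mode). Intracellular calcium flux read as kinetic fluorescence on FDSS over 2 min at 1 s intervals.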

[19] = cAMP Responsive Elements (CRE) small molecule agonists, cell-based qHTS assay (AID 1963590)
Method in brief: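 HEK 293T CRE-bla, 2,000 cells/well, 18 h preincubation 37 C/5% CO2; cpds (DMSO) pinned, 3 h; LiveBLAzer B/G FRET substrate, 2 h RT.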

Sequence of 5-hydroxytryptamine receptor 2A (Homo sapiens) (P28223 whole entry, looked up): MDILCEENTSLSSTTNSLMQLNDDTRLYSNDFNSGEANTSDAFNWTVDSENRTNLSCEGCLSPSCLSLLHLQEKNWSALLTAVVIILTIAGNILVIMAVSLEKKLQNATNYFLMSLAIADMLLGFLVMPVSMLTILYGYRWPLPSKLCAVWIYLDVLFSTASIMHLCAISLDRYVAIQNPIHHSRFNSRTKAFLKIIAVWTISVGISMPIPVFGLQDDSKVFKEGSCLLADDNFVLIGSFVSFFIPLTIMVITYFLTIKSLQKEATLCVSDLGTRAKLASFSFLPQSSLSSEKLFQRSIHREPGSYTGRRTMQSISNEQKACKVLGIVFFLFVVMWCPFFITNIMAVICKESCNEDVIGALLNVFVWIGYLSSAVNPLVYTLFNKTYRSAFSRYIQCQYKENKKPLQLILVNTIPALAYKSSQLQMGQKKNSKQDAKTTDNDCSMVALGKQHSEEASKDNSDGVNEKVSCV
Sequence of Beta-2 adrenergic receptor (Homo sapiens) (P07550 whole entry, looked up): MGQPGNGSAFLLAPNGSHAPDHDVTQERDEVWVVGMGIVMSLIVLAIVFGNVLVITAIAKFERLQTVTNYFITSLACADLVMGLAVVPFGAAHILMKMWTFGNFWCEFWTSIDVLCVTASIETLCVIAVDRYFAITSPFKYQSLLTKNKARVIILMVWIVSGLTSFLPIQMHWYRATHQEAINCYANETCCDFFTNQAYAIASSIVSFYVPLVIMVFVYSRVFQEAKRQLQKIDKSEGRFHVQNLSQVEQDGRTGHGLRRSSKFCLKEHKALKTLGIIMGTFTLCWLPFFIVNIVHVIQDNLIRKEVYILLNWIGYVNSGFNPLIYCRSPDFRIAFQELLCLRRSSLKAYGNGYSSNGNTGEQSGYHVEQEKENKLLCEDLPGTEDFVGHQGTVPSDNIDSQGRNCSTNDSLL
Sequence of KiSS-1 receptor (Homo sapiens) (Q969F8 whole entry, looked up): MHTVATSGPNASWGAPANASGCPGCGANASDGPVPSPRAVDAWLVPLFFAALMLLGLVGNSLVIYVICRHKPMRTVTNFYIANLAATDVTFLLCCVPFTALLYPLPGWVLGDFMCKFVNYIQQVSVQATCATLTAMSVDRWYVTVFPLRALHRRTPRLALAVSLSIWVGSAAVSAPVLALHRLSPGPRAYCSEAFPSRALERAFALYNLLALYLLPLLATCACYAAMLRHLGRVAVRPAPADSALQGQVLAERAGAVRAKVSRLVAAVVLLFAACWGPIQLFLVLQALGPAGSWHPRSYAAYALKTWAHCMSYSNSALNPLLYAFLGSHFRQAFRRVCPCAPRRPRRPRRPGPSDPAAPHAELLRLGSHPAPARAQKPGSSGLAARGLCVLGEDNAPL
Sequence of D(2) dopamine receptor (Homo sapiens) (P14416 whole entry, looked up): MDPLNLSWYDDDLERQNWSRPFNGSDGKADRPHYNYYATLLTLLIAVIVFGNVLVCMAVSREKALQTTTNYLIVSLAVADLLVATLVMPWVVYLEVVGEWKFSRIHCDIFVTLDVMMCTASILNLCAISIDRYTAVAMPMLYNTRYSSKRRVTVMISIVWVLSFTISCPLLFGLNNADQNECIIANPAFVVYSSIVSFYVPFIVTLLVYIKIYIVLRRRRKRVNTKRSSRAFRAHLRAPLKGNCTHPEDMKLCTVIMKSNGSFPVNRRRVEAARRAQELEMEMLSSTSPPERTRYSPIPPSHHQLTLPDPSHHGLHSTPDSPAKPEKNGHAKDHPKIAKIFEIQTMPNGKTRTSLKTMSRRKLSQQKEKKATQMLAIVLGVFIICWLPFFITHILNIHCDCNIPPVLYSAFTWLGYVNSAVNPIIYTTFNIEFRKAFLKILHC
Sequence of Muscarinic acetylcholine receptor M1 (Homo sapiens) (P11229 whole entry, looked up): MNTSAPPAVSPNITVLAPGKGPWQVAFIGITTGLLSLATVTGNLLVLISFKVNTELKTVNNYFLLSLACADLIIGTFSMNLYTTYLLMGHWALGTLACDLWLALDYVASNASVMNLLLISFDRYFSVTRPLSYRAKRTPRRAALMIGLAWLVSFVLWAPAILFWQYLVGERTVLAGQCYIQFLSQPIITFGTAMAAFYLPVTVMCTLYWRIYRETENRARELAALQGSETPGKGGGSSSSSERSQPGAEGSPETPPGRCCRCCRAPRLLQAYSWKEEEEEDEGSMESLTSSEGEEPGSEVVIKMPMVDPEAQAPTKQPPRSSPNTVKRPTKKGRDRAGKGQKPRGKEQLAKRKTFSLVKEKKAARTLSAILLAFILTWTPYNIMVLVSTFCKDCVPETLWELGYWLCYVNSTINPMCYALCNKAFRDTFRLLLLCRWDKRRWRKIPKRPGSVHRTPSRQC

| Compound | Potency [1] | Potency [2] | Potency [3] | Potency [4] | Potency [5] | Potency [6] | Potency [7] | Potency [8] | Potency [9] | Potency [10] | Potency [11] | Potency [12] | Potency [13] | Potency [14] | Potency [15] | Potency [16] | Potency [17] | Potency [18] | Potency [19] |
| --- | --- | --- | --- | --- | --- | --- | --- | --- | --- | --- | --- | --- | --- | --- | --- | --- | --- | --- | --- |
| O=C(Cl)c1ccc(Cl)cc1Cl | inactive | inactive | inactive | inactive | inactive | inactive | inactive | inactive | inactive | inactive | inactive | inactive |  |  |  |  |  |  |  |
| CC(C)(C)CC(C)(C)c1ccc(OCCO)cc1 | inactive | inactive | inactive | inactive | inactive | inactive | inactive | inactive |  | inactive |  | inactive | inactive | inactive | inactive | inactive |  |  |  |
| COc1nc(C)nc(N)n1 | inactive | inactive | inactive |  |  | inactive |  | inactive | inactive | inactive | inactive |  |  | inactive | inactive | inactive | inactive | inactive | inactive |
| CN1CCN2c3ccccc3Cc3ccccc3C2C1 (stereo unspecified) | inactive | inactive |  | inactive | inactive |  | inactive |  |  |  | inactive |  | inactive |  | inactive | inactive | inactive |  | inactive |
| CC(C)OC(=O)c1cc(C(=O)OC(C)C)cc([N+](=O)[O-])c1 | inactive | inactive | inactive |  |  |  | inactive |  | inactive | inactive |  |  |  | inactive | 62.6 µM (active) | inactive | inactive |  |  |
| C[C@]12CCC(=O)C=C1[C@@H]1C[C@@H]1[C@H]1[C@@H]3[C@@H]4C[C@@H]4[C@@]4(CCC(=O)O4)[C@@]3(C)CC[C@@H]12 | inactive | inactive | inactive | inactive | inactive | inactive | inactive | inactive | 18.3 µM (active) | inactive |  | inactive | inactive | inactive | inactive | inactive |  | inactive |  |
| CCCCCCNC(=O)n1cc(F)c(=O)[nH]c1=O | inactive | inactive |  | inactive |  | inactive | inactive |  |  |  | inactive | inactive | 5 µM (active) |  | inactive | inactive | inactive |  | inactive |
| C[C@H](CCC(=O)O)[C@H]1CC[C@H]2[C@@H]3C(=O)C[C@@H]4CC(=O)CC[C@]4(C)[C@H]3CC(=O)[C@]12C | inactive | inactive | inactive |  |  | inactive | inactive |  | inactive | inactive |  | inactive |  | inactive | inactive | inactive | inactive | inactive |  |
| CCCC(=O)O[C@]1(C(=O)CO)CC[C@H]2[C@@H]3CCC4=CC(=O)CC[C@]4(C)[C@H]3[C@@H](O)C[C@@]21C | inactive | inactive | inactive |  |  | inactive |  | inactive |  | inactive |  | inactive |  | inactive | inactive | inactive | inactive | inactive | inactive |
| Nc1ccn([C@@H]2O[C@H](CO)[C@@H](O)C2O)c(=O)n1 (stereo partly specified) | inactive | inactive |  |  |  | inactive |  | inactive |  |  | inactive | inactive |  |  | inactive | inactive | inactive |  | inactive |
| COC(=O)CCS | inactive | inactive |  |  |  | inactive | inactive | inactive | inactive | inactive | inactive | inactive |  |  | inactive | inactive | inactive | inactive | inactive |
| CCCCC(CC)COS(=O)(=O)O (stereo unspecified) | inactive | inactive |  |  |  | inactive | inactive | inactive |  | inactive |  | inactive |  | inactive | inactive | inactive | inactive |  | inactive |
| N#Cc1nc(Cl)c(Cl)c(Cl)c1Cl | 6.11 µM (active) | 2.43 µM (active) | inactive |  |  | 11.5 µM (active) | 36.3 µM (active) |  | inactive | inactive |  | inactive |  | inactive | inactive | inactive | inactive |  |  |
| CN1C[C@H]2c3ccccc3Oc3ccc(Cl)cc3[C@@H]2C1 | inactive | inactive |  |  | inactive | inactive |  | inactive |  | inactive | inactive | inactive |  | inactive |  |  | inactive | 23.9 µM (active) | inactive |
| CC(C)NCC(O)COc1ccc(CC(N)=O)cc1 (stereo unspecified) | inactive | inactive | inactive |  |  |  |  | inactive |  |  | inactive | inactive |  |  |  | inactive | inactive |  | inactive |
| CO/N=C1\CN(c2nc3c(cc2F)c(=O)c(C(=O)O)cn3C2CC2)CC1CN (stereo unspecified) | inactive | inactive | inactive |  |  |  | inactive | inactive | inactive | inactive |  | inactive |  | inactive |  | inactive | inactive | inactive |  |

From PubChem BioAssay (Tox21)
